From PubChem BioAssay (NCI) come the findings set out here.

Molecules are shown by their SMILES. This is part of a sample that, as a whole, favours compounds with a hit. Of some 83,000 tested, about 20% had one in any assay.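 Assay: single dose, 48 h. Readout: percent growth (0 = no net growth; negative = cell death). Active: <10.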 Values without a mark were called inactive. Active and inactive are the calls of the source.

Among the test systems are NCI-H23 lung; NCI-H226 lung; NCI-H322M lung; HOP-62 NSCLC; NCI-H460 lung; HOP-92 NSCLC; NCI-H522 lung; A549/ATCC NSCLC; 786-0 renal; COLO 205 colon; DU-145 prostate; K-562 leukemia; MALME-3M melanoma; MDA-MB-231 breast; RXF 393 renal; SF-268 CNS; SF-295 CNS; SF-539 CNS; M14 melanoma.
Holding throughout (assay): NCI-60 one-dose screen, 48 h (100 = growth as untreated, 0 = no growth, -100 = all killed)
Common to all, as to settings: 10 µM unless noted

`Nc1nc(N)c2nc(CNc3ccc(C(=O)CC(CCC(=O)O)C(=O)O)cc3)cnc2n1` (stereo not drawn): the growth in the experiment with NCI-H23 lung was 31.4%; in the experiment with NCI-H226 lung, 38.2%; in the experiment on NCI-H322M lung, 47.5%; in the experiment with HOP-62 NSCLC, 39.8%; in the experiment on NCI-H460 lung it was 19.8%; in the experiment on HOP-92 NSCLC, -3.77% (active). Moreover, the growth is -9.57% (active) in the experiment on NCI-H522 lung; 2.47% (active) in the experiment on A549/ATCC NSCLC; 20.9% in the experiment on 786-0 renal; 66% in the experiment on COLO 205 colon; 28.9% in the experiment on DU-145 prostate; 58.3% with K-562 leukemia. For the same molecule, the growth with MALME-3M melanoma was 111%; in the experiment with MDA-MB-231 breast, 101%; in the experiment with RXF 393 renal, 19.3%; with SF-268 CNS it was 29.7%; in the experiment on SF-295 CNS, 37.8%; in the experiment on SF-539 CNS, 20.5%. Moreover, in the experiment with M14 melanoma, the growth was 27.1%.

Regarding `O=c1[nH]c(CN2CCN(c3ccccc3F)CC2)nc2sc3c(c12)CCC3`, the growth is 105% in the experiment with NCI-H23 lung; 102% in the experiment with NCI-H226 lung; 98.9% in the experiment with NCI-H322M lung; 92.4% in the experiment with HOP-62 NSCLC; 123% in the experiment on NCI-H460 lung; 89% with HOP-92 NSCLC. Besides, the growth is 98.7% with NCI-H522 lung; 110% with A549/ATCC NSCLC; 95.8% in the experiment with 786-0 renal; 91.9% in the experiment on COLO 205 colon; 109% with DU-145 prostate; 109% in the experiment on K-562 leukemia. Further, the growth with MALME-3M melanoma was 96.4%; with MDA-MB-231 breast, 96.3%; in the experiment on RXF 393 renal, 160%; in the experiment on SF-268 CNS, 121%; in the experiment with SF-295 CNS, 144%; in the experiment with SF-539 CNS it was 98.6%. Besides, the growth in the experiment on M14 melanoma was 108%.

Take `Cc1ccccc1C(=O)c1ccccc1C(=O)O`: the growth is 100% in the experiment on NCI-H23 lung; 110% in the experiment with NCI-H226 lung; 108% with NCI-H322M lung; 106% with HOP-62 NSCLC; 111% in the experiment with NCI-H460 lung; 105% with HOP-92 NSCLC. Also, the growth with NCI-H522 lung was 102%; in the experiment on A549/ATCC NSCLC it was 103%; in the experiment on 786-0 renal, 97.9%; with COLO 205 colon, 115%; in the experiment with DU-145 prostate, 110%; in the experiment on K-562 leukemia it was 106%. Moreover, the growth was 109% in the experiment on MALME-3M melanoma; 115% in the experiment on MDA-MB-231 breast; 118% in the experiment with RXF 393 renal; 106% with SF-268 CNS; 109% with SF-295 CNS; 105% in the experiment with SF-539 CNS. For the same molecule, in the experiment with M14 melanoma, the growth is 96.3%.

As to `NC(=O)NNC(=O)c1ccccc1`, the growth was 103% in the experiment on NCI-H23 lung; 106% in the experiment with NCI-H226 lung; 109% in the experiment with NCI-H322M lung; 107% in the experiment on HOP-62 NSCLC; 103% in the experiment on NCI-H460 lung; 103% with HOP-92 NSCLC. Further, the growth with NCI-H522 lung was 107%; in the experiment on A549/ATCC NSCLC, 101%; in the experiment on 786-0 renal, 101%; in the experiment on COLO 205 colon, 118%; in the experiment on DU-145 prostate, 115%; in the experiment with K-562 leukemia, 103%. Besides, the growth in the experiment with MALME-3M melanoma was 110%; in the experiment with MDA-MB-231 breast, 113%; in the experiment on RXF 393 renal, 113%; in the experiment on SF-268 CNS, 107%; in the experiment with SF-295 CNS it was 106%; in the experiment on SF-539 CNS, 107%. The growth with M14 melanoma was 107%.

As for `COC(=O)CCCCCN=Cc1c(O)c(O)c(C(C)C)c2cc(C)c(-c3c(C)cc4c(C(C)C)c(O)c(O)c(C=NCCCCCC(=O)OC)c4c3O)c(O)c12`, the growth with NCI-H23 lung was 19.3%; in the experiment with NCI-H226 lung, 54.9%; in the experiment with NCI-H322M lung it was 32%; with HOP-62 NSCLC, 18.8%; in the experiment with NCI-H460 lung, 8.12% (active); in the experiment with HOP-92 NSCLC, -5.66% (active). Moreover, the growth was -21.8% (active) in the experiment with NCI-H522 lung; 20.8% in the experiment with A549/ATCC NSCLC; 28.1% in the experiment with 786-0 renal; 13.6% with COLO 205 colon; 23% in the experiment on DU-145 prostate; 9.57% (active) with K-562 leukemia. Also, the growth in the experiment with MALME-3M melanoma was 44.4%; in the experiment with MDA-MB-231 breast, 11.9%; in the experiment with RXF 393 renal it was 29.2%; in the experiment on SF-268 CNS, 25.6%; with SF-295 CNS it was 9.3% (active); with SF-539 CNS, 23.7%. Also, the growth with M14 melanoma is 18.6%.

Consider `O=S(=O)(NCCCNc1cc(-c2cn(-c3ccccc3)nc2-c2cccc(O)c2)ccn1)c1ccc(Br)cc1`, for which the growth in the experiment with NCI-H23 lung is 25.2%; with NCI-H226 lung, 22.2%; in the experiment on NCI-H322M lung it was 20.7%; with HOP-62 NSCLC it was 15.8%; in the experiment with NCI-H460 lung, 5.69% (active); in the experiment with HOP-92 NSCLC, -5.67% (active). The growth with NCI-H522 lung is 25.6%; with A549/ATCC NSCLC, 17.4%; in the experiment with 786-0 renal, -9.38% (active); with COLO 205 colon, -70.3% (active); with DU-145 prostate it was 31.3%; in the experiment with K-562 leukemia, -21.3% (active). The growth in the experiment on MALME-3M melanoma was -27.3% (active); in the experiment on MDA-MB-231 breast, -20.7% (active); with RXF 393 renal it was 2.04% (active); with SF-268 CNS, 17.9%; with SF-295 CNS it was -55.2% (active); in the experiment on SF-539 CNS, 18.9%. Further, the growth with M14 melanoma was 0.533% (active).

Turning to `CC(Br)C(O)c1cc2c(cc1Br)OCO2` (stereo not drawn), the growth with NCI-H23 lung was 100%; with NCI-H226 lung, 106%; with NCI-H322M lung, 111%; in the experiment with HOP-62 NSCLC, 102%; with NCI-H460 lung, 112%; with HOP-92 NSCLC it was 104%. Moreover, the growth in the experiment with NCI-H522 lung was 99.9%; in the experiment on A549/ATCC NSCLC, 103%; with 786-0 renal it was 100%; with COLO 205 colon it was 120%; with DU-145 prostate, 109%; in the experiment on K-562 leukemia, 101%. The growth was 109% in the experiment with MALME-3M melanoma; 111% in the experiment on MDA-MB-231 breast; 104% in the experiment with RXF 393 renal; 104% in the experiment on SF-268 CNS; 110% with SF-295 CNS; 105% in the experiment on SF-539 CNS. The growth in the experiment on M14 melanoma is 96%.
